Experimental data as given in paper PMC11006913.
Changes are numbered by the printed parent chain.

What was measured:
Test in all cases: PBM; 200 nM protein, PBS
Conditions in all cases: dsDNA, one strand shown
NKX2-4 [1] = target: T1, NKX2-4 (Homo sapiens, UniProt Q9H2Z4 175-261, P217L)
T1 sequence: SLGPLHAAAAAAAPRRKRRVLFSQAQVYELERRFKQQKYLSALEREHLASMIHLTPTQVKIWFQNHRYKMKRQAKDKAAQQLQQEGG

NKX2-4 [2] = target: T2, NKX2-4 (Homo sapiens, UniProt Q9H2Z4 175-261, T231S)
T2 sequence: T1 sequence with L43P, T57S

NKX2-4 [3] = target: T3, NKX2-4 (Homo sapiens, UniProt Q9H2Z4 175-261)
T3 sequence: T1 sequence with L43P

NKX2-4 [4] = target: T4, NKX2-4 (Homo sapiens, UniProt Q9H2Z4 175-261, R246Q)
T4 sequence: T1 sequence with L43P, R72Q

NKX2-6 = target: T5, NKX2-6 (Homo sapiens, UniProt A6NCS4 118-204, F151L)
T5 sequence: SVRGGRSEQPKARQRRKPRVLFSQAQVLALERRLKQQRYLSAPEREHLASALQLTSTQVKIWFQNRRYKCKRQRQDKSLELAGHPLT

NKX3-2 [5] = target: NKX3-2 (Homo sapiens, UniProt P78367 192-278, P234S)
NKX3-2 [6] = target: NKX3-2 (Homo sapiens, UniProt P78367 192-278)
Chain of NKX3-2 (Homo sapiens, UniProt P78367 192-278) (P78367 192-278): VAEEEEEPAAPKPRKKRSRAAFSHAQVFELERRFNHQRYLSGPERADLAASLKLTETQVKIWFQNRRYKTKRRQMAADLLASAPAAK

Chain of NKX3-2 (Homo sapiens, UniProt P78367 192-278, P234S) (P78367 192-278 P234S): as the sequence (P78367 192-278) above, with P43S counted along it

Sequence	binding signal (NKX2-4 [1])	binding signal (NKX2-4 [2])	binding signal (NKX2-4 [3])	binding signal (NKX2-4 [4])	binding signal (NKX2-6)	binding signal (NKX3-2 [5])	binding signal (NKX3-2 [6])
CTACTTCA	12.4 upbm affinity estimate (log intensity, higher = more binding, comparable within an allelic series)	12.6 upbm affinity estimate (log intensity, higher = more binding, comparable within an allelic series)	12.2 upbm affinity estimate (log intensity, higher = more binding, comparable within an allelic series)	12.8 upbm affinity estimate (log intensity, higher = more binding, comparable within an allelic series)	–	–	–
CTACTCAA	12.1 upbm affinity estimate (log intensity, higher = more binding, comparable within an allelic series)	12.5 upbm affinity estimate (log intensity, higher = more binding, comparable within an allelic series)	12 upbm affinity estimate (log intensity, higher = more binding, comparable within an allelic series)	12.4 upbm affinity estimate (log intensity, higher = more binding, comparable within an allelic series)	–	–	–
ACCAACGG	9.32 upbm affinity estimate (log intensity, higher = more binding, comparable within an allelic series)	9.25 upbm affinity estimate (log intensity, higher = more binding, comparable within an allelic series)	9.28 upbm affinity estimate (log intensity, higher = more binding, comparable within an allelic series)	9.29 upbm affinity estimate (log intensity, higher = more binding, comparable within an allelic series)	–	–	–
CCGCTACC	9.71 upbm affinity estimate (log intensity, higher = more binding, comparable within an allelic series)	9.7 upbm affinity estimate (log intensity, higher = more binding, comparable within an allelic series)	9.66 upbm affinity estimate (log intensity, higher = more binding, comparable within an allelic series)	9.79 upbm affinity estimate (log intensity, higher = more binding, comparable within an allelic series)	–	–	–
CACGCACG	9.72 upbm affinity estimate (log intensity, higher = more binding, comparable within an allelic series)	9.75 upbm affinity estimate (log intensity, higher = more binding, comparable within an allelic series)	9.72 upbm affinity estimate (log intensity, higher = more binding, comparable within an allelic series)	9.75 upbm affinity estimate (log intensity, higher = more binding, comparable within an allelic series)	–	–	–
ATTCTTGA	11.5 upbm affinity estimate (log intensity, higher = more binding, comparable within an allelic series)	11.7 upbm affinity estimate (log intensity, higher = more binding, comparable within an allelic series)	11.2 upbm affinity estimate (log intensity, higher = more binding, comparable within an allelic series)	11.7 upbm affinity estimate (log intensity, higher = more binding, comparable within an allelic series)	–	–	–
ATGAGTAC	12.4 upbm affinity estimate (log intensity, higher = more binding, comparable within an allelic series)	12.8 upbm affinity estimate (log intensity, higher = more binding, comparable within an allelic series)	12.3 upbm affinity estimate (log intensity, higher = more binding, comparable within an allelic series)	12.7 upbm affinity estimate (log intensity, higher = more binding, comparable within an allelic series)	–	–	–
GAACTGGC	9.51 upbm affinity estimate (log intensity, higher = more binding, comparable within an allelic series)	9.49 upbm affinity estimate (log intensity, higher = more binding, comparable within an allelic series)	9.54 upbm affinity estimate (log intensity, higher = more binding, comparable within an allelic series)	9.65 upbm affinity estimate (log intensity, higher = more binding, comparable within an allelic series)	–	–	–
AGGCGGGC	9.12 upbm affinity estimate (log intensity, higher = more binding, comparable within an allelic series)	8.97 upbm affinity estimate (log intensity, higher = more binding, comparable within an allelic series)	9.16 upbm affinity estimate (log intensity, higher = more binding, comparable within an allelic series)	9.08 upbm affinity estimate (log intensity, higher = more binding, comparable within an allelic series)	–	–	–
TGCCCCCA	9.77 upbm affinity estimate (log intensity, higher = more binding, comparable within an allelic series)	9.8 upbm affinity estimate (log intensity, higher = more binding, comparable within an allelic series)	9.76 upbm affinity estimate (log intensity, higher = more binding, comparable within an allelic series)	9.88 upbm affinity estimate (log intensity, higher = more binding, comparable within an allelic series)	–	–	–
CGATCCCG	9.54 upbm affinity estimate (log intensity, higher = more binding, comparable within an allelic series)	9.56 upbm affinity estimate (log intensity, higher = more binding, comparable within an allelic series)	9.59 upbm affinity estimate (log intensity, higher = more binding, comparable within an allelic series)	9.65 upbm affinity estimate (log intensity, higher = more binding, comparable within an allelic series)	–	–	–
ACACTCAA	12.5 upbm affinity estimate (log intensity, higher = more binding, comparable within an allelic series)	12.8 upbm affinity estimate (log intensity, higher = more binding, comparable within an allelic series)	12.3 upbm affinity estimate (log intensity, higher = more binding, comparable within an allelic series)	12.8 upbm affinity estimate (log intensity, higher = more binding, comparable within an allelic series)	10.6 upbm affinity estimate (log intensity, higher = more binding, comparable within an allelic series)	–	–
GGTCGCCA	9.68 upbm affinity estimate (log intensity, higher = more binding, comparable within an allelic series)	9.67 upbm affinity estimate (log intensity, higher = more binding, comparable within an allelic series)	9.7 upbm affinity estimate (log intensity, higher = more binding, comparable within an allelic series)	9.8 upbm affinity estimate (log intensity, higher = more binding, comparable within an allelic series)	–	–	–
ACGGCGAC	9.81 upbm affinity estimate (log intensity, higher = more binding, comparable within an allelic series)	9.82 upbm affinity estimate (log intensity, higher = more binding, comparable within an allelic series)	9.78 upbm affinity estimate (log intensity, higher = more binding, comparable within an allelic series)	9.81 upbm affinity estimate (log intensity, higher = more binding, comparable within an allelic series)	–	–	–
CACTCAAA	12.4 upbm affinity estimate (log intensity, higher = more binding, comparable within an allelic series)	–	–	–	–	12.3 upbm affinity estimate (log intensity, higher = more binding, comparable within an allelic series)	12.3 upbm affinity estimate (log intensity, higher = more binding, comparable within an allelic series)
